Among the data in PubChem BioAssay (NCI) are growth values, retold here.

The panel holds about 83,000 compounds, 20% with a hit somewhere; the sample as a whole holds those more often.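 Negative percent growth values reflect cell death: -40 means 40% of the cells present at the start died, and -100 means all died.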 A number with no mark means an inactive call. Activity calls are given as the source filed them. How the source made its calls: active means growth percent below 10; inactive means the rest.

What all share (experiment): NCI-60 one-dose screen, 48 h (100 = growth as untreated, 0 = no growth, -100 = all killed)
Test [1] deals with HCT-15 colon. The following applies: 10 µM unless noted.
Test [2] has as its system HT29 colon. The following applies: 10 µM unless noted.
The subject of test [3] is SNB-75 CNS. The following applies: 10 µM unless noted.
In test [4] the test system is SNB-19 CNS. To be noted: 10 µM unless noted.
The subject of test [5] is U251 CNS. To be noted: 10 µM unless noted.
Test [6] deals with PC-3 prostate. The following applies: 10 µM unless noted.
Test [7] relates to SK-MEL-5 melanoma. The following applies: 10 µM unless noted.
For test [8], the system named is UACC-62 melanoma. To be noted: 10 µM unless noted.
The test system of test [9] is LOX IMVI melanoma. To be noted: 10 µM unless noted.
The test system of test [10] is SK-MEL-28 melanoma. To be noted: 10 µM unless noted.
Test [11] relates to SK-MEL-2 melanoma. The following applies: 10 µM unless noted.
The test system of test [12] is EKVX NSCLC. To be noted: 10 µM.
Test [13] relates to SN12C renal. The following applies: 10 µM unless noted.
The test system of test [14] is UO-31 renal. The following applies: 10 µM unless noted.
In test [15] the test system is TK-10 renal. The following applies: 10 µM unless noted.
Test [16] has as its system ACHN renal. To be noted: 10 µM unless noted.
In test [17] the test system is A498 renal. The following applies: 10 µM unless noted.
Test [18] concerns CCRF-CEM leukemia. To be noted: 10 µM.
Test [19] deals with MOLT-4 leukemia. To be noted: 10 µM unless noted.

For the compound `COc1ccc(C2=C/C(=C\c3ccc(Cl)cc3)C(=O)NN2C(=S)NN)cc1`, the growth in [1] is 104%; in test [2], 109%; in [3] it was 61.2%; in test [4], 103%; in test [5], 104%; in test [6], 92.3%. Besides, the growth in test [7] was 97.7%; in [8], 86.6%; in test [9] it was 101%; in test [10], 113%; in test [11] it was 97.3%; in [12], 94.2%. Besides, the growth in test [13] is 104%; in [14], 79.6%; in test [15], 129%; in test [16] it was 96.5%; in test [17], 99.3%; in test [18], 91.6%. For the same compound, the growth in test [19] was 97.8%.

As for `Cc1c(Cc2ccccc2)c(=O)oc2c(C)c(OCc3n[nH]c(=S)o3)ccc12`, the growth is 75.7% in test [1]; 86.8% in test [2]; 71.4% in [3]; 85.8% in [4]; 64.4% in test [5]; 11.2% in test [6]. Moreover, the growth in [7] was 83.8%; in [8], 90.4%; in test [9], 64.5%; in test [10], 110%; in test [11] it was 101%; in test [12], 79%. The growth in test [13] is 67.8%; in test [14], 94.8%; in test [15], 116%; in test [16], 89.2%; in test [17] it was 67.3%; in test [18] it was 22.8%. Besides, the growth in test [19] was 19.8%.

With `Cc1nnc(-c2cc3c(ccc4ccccc43)oc2=O)c2cn(-c3ccc(Cl)cc3)nc12`, the growth in [1] is 87.4%; in test [2], 95.4%; in test [3], 82.4%; in [4] it was 96.4%; in test [5] it was 87.1%; in [6], 88.6%. Moreover, the growth in test [7] was 96%; in test [8], 90.9%; in test [9], 79.9%; in test [10], 118%; in test [11], 95.4%; in test [12], 84%. In addition, the growth in [13] is 99.5%; in [14] it was 66.2%; in [15] it was 151%; in [16], 97.5%; in [17], 103%; in [18], 74.1%. In addition, in [19], the growth is 75.4%.

`Cc1ccc(NCc2cn(-c3ccc(C(=O)O)cc3)nc2-c2ccc(C(=O)O)cc2)cc1`: the growth is 110% in test [1]; 97.4% in test [2]; 96.7% in test [3]; 104% in test [4]; 97.1% in test [5]; 106% in test [6]. Also, the growth was 108% in test [7]; 103% in [8]; 94.6% in [9]; 112% in test [10]; 94.3% in test [11]; 106% in [12]. In addition, the growth in test [13] is 108%; in test [14], 90.6%; in [15] it was 99%; in test [16], 108%; in test [18], 104%; in test [19], 105%.

Consider `CC(=O)c1nn(-c2ccc(C)cc2)cc1C(=O)c1cc2c(ccc3ccccc32)oc1=O`, for which the growth in [1] was 99.3%; in test [2], 92.4%; in [3] it was 66.4%; in [4] it was 92.6%; in [5], 104%; in test [6], 87.9%. In addition, the growth was 95.6% in test [7]; 78.3% in test [8]; 90.5% in test [9]; 96.7% in [10]; 99.7% in [11]; 82.3% in test [12]. Also, the growth in test [13] was 94.3%; in test [14], 65.2%; in [15], 144%; in test [16], 88.1%; in test [17], 124%; in [18], 98.4%. The growth in test [19] was 102%.

As to `N=C(N)N=Nc1ccc(NN=C(N)N)cc1`, the growth is 102% in test [1]; 91.1% in test [2]; 76.4% in test [3]; 94.2% in test [4]; 91.8% in test [5]; 45.9% in test [6]. Moreover, the growth is 94% in [7]; 90.8% in test [8]; 96.4% in [9]; 103% in [10]; 105% in test [11]; 36.3% in [12]. Further, the growth in [13] is 89%; in [14], 53.6%; in test [15], 103%; in [16] it was 88.2%; in test [18], 96.3%; in [19], 105%.

With `CCCCCCCCCCN1CC2CCCCC2C1` (centres undefined), the growth in test [1] is 35%; in test [2], 19.8%; in [3] it was 66.3%; in [4], 79.7%; in test [5], 53.4%; in [6] it was 48.4%. For the same compound, the growth in [7] is 49%; in [8], 89.4%; in test [9], 47.1%; in test [10] it was 90.6%; in test [11] it was 95.2%; in test [12] it was 63%. Further, the growth is 75.7% in test [13]; 65.5% in test [14]; 81.4% in test [15]; 80.1% in test [16]; 46.1% in test [18]; 50.2% in [19].

Turning to `COc1ccc(/C=C(/C(=O)N2CCCCC2)c2cc(OC)c(OC)c(OC)c2)cc1`, the growth in test [1] was 26.8%; in test [2], 5.67% (active); in test [3] it was -15.6% (active); in test [4], 32%; in test [5], 26%; in test [6], 12.4%. Moreover, the growth is 26.8% in test [7]; 36.5% in [8]; 36.5% in test [9]; 54.1% in [10]; 28.5% in test [11]; 42.5% in [12]. In addition, the growth in [13] is 39.2%; in [14], 48.2%; in test [15], 77.3%; in [16], 49%; in test [17], -2.33% (active); in test [18], 14.1%. In addition, the growth in [19] was 30.9%.
